Experimental data reported in PMC5540273 (PLoS ONE, 2017).

Key:
Settings in all cases: concentration: 1 μM, replicates: in singlicate; n = 1
[1] = tested on: RPS6KA4(Kin.Dom.1-N-terminal)
[2] = tested on: RPS6KA4(Kin.Dom.2-C-terminal)
[3] = tested on: RPS6KA5(Kin.Dom.1-N-terminal)
[4] = tested on: RPS6KA5(Kin.Dom.2-C-terminal)
[5] = tested on: T1, RSK1(Kin.Dom.1-N-terminal)
T1 construct: gene RPS6KA1

[6] = tested on: T2, RSK1(Kin.Dom.2-C-terminal)
T2 construct: gene RPS6KA1

[7] = tested on: T3, RSK2(Kin.Dom.1-N-terminal)
T3 construct: gene RPS6KA3

[8] = tested on: T4, RSK2(Kin.Dom.2-C-terminal)
T4 construct: gene RPS6KA3

[9] = tested on: T5, RSK3(Kin.Dom.1-N-terminal)
T5 construct: gene RPS6KA2

[10] = tested on: T6, RSK3(Kin.Dom.2-C-terminal)
T6 construct: gene RPS6KA2

[11] = tested on: T7, RSK4(Kin.Dom.1-N-terminal)
T7 construct: gene RPS6KA6

[12] = tested on: T8, RSK4(Kin.Dom.2-C-terminal)
T8 construct: gene RPS6KA6

S6K1 = tested on: S6K1
SBK1 = tested on: SBK1
SGK2 = tested on: SGK2
SGK3 = tested on: SGK3
SGK = tested on: SGK
SIK2 = tested on: SIK2
SIK = tested on: SIK
SLK = tested on: SLK
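Also: KINOMEscan kinase panel screen.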

SMILES | %Inh [1] [%] | %Inh [2] [%] | %Inh [3] [%] | %Inh [4] [%] | %Inh [5] [%] | %Inh [6] [%] | %Inh [7] [%] | %Inh [8] [%] | %Inh [9] [%] | %Inh [10] [%] | %Inh [11] [%] | %Inh [12] [%] | %Inh (S6K1) [%] | %Inh (SBK1) [%] | %Inh (SGK2) [%] | %Inh (SGK3) [%] | %Inh (SGK) [%] | %Inh (SIK2) [%] | %Inh (SIK) [%] | %Inh (SLK) [%]
CC(=O)Nc1nc2cnc(Nc3cc(NC(=O)c4cccc(C5(C#N)CC5)c4Cl)ccc3C)nc2s1 | 0 | 0 | 14 | 5 | 0 | 25 | 0 | 0 | 0 | 10 | 0 | 18 | 14 | 0 | 0 | 0 | 0 | 6 | 29 | 23
COC(=O)Nc1nc2cc(Oc3ccc(NC(=O)Nc4cc(C(F)(F)F)ccc4F)cn3)ccc2[nH]1.Cl.Cl [GW681170] | 9 | 0 | 21 | 7 | 0 | 50 | 0 | 0 | 0 | 17 | 0 | 0 | 12 | 0 | 1 | 6 | 12 | 0 | 0 | 36
Cl.NC(=O)c1cccc(Nc2nccc(Nc3ccc(Oc4c(Cl)cccc4Cl)c(Cl)c3)n2)c1 [GW659009] | 0 | 0 | 0 | 5 | 0 | 0 | 0 | 5 | 3 | 0 | 0 | 0 | 0 | 24 | 4 | 0 | 19 | 0 | 90.2 | 0
COc1cc(Nc2nccc(-c3c(-c4cccc(NC(=O)c5c(F)cccc5F)c4)nn4ncccc34)n2)cc(OC)c1OC [GSK327238] | 55 | 0 | 43 | 3 | 97.3 | 25 | 84 | 0 | 96.8 | 0 | 10 | 6 | 38 | 28 | 0 | 1 | 0 | 26 | 78 | 99.2
COc1ccc(CNC(=O)NC2CCN(c3ccnc(Nc4ccc(F)cc4)n3)CC2)cc1 [GSK1379788] | 0 | 0 | 7 | 9 | 18 | 0 | 0 | 5 | 0 | 0 | 0 | 12 | 0 | 0 | 0 | 0 | 0 | 0 | 0 | 7
Cn1cc(-c2ccc3c(c2)CCN3C(=O)Cc2cccc(Cl)c2)c2c(N)ncnc21 [GSK2606590] | 22 | 0 | 40 | 0 | 4 | 0 | 1 | 0 | 16 | 0 | 0 | 19 | 0 | 9 | 0 | 0 | 0 | 0 | 10 | 67
CCS(=O)(=O)c1ccc(OC)c(Nc2nccc(-c3c(-c4cccc(NC(=O)c5c(F)cccc5F)c4)nn4ncccc34)n2)c1 [GSK326180] | 16 | 0 | 25 | 0 | 64 | 0 | 0 | 0 | 29 | 0 | 0 | 0 | 6 | 0 | 5 | 0 | 0 | 0 | 3 | 54
CN(C)Cc1ccc(-c2ccc3c(Nc4ccc(Oc5ccccn5)cc4)ccnc3c2)o1 [GW567148] | 2 | 0 | 4 | 0 | 0 | 0 | 1 | 0 | 0 | 0 | 17 | 0 | 5 | 8 | 0 | 0 | 0 | 79 | 99.2 | 31
